The whole screen tested about 5,500 compounds, of which about 2,000 (36%) were called active. Not shown: some 18% with an inconclusive outcome. Rule as the data show it: active = normalized growth mostly below about 0.91 (no sharp cut-off); inconclusive = no clear call, values can overlap the other calls; inactive = mostly above about 0.92. This is one part of the list.
Assay: chemical genetic growth profiling, strain panel (AID 1159580);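 also: tested at 20 µM; growth read once vehicle control cultures reached saturation at 30 °C; 1 = growth at the plate median or of vehicle wells; lower values mean less growth of the strain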
Settings: S. cerevisiae deletion strains, growth OD
[1] = locus YAL013W, strain DEP1, stronger effect = lower value
[2] = locus YAL040C, strain CLN3, stronger effect = lower value
[3] = locus YCL061C, strain MRC1 (second series), stronger effect = lower value
[4] = locus YDR150W, strain NUM1, stronger effect = lower value
[5] = locus YDR363W, strain ESC2, stronger effect = lower value
[6] = locus YER002W, strain NOP16, stronger effect = lower value
[7] = locus YGR229C, strain SMI1, stronger effect = lower value
[8] = locus YMR307W, strain GAS1, stronger effect = lower value
[9] = locus YNL175C, strain NOP13, stronger effect = lower value
[10] = locus YNL197C, strain WHI3, stronger effect = lower value
[11] = locus YNL224C, strain SQS1, stronger effect = lower value
[12] = locus YOR083W, strain WHI5 (second series), stronger effect = lower value
[13] = locus YPL241C, strain CIN2, stronger effect = lower value
[14] = locus YHR030C, strain SLT2, stronger effect = lower value
[15] = locus YHR079C, strain IRE1, stronger effect = lower value
[16] = locus YJL095W, strain BCK1, stronger effect = lower value
[17] = locus YJR066W, strain TOR1, stronger effect = lower value
[18] = locus YLR113W, strain HOG1, stronger effect = lower value
[19] = locus YNL183C, strain NPR1, stronger effect = lower value
[20] = locus YOR231W, strain MKK1, stronger effect = lower value
[21] = locus YPL256C, strain CLN2, stronger effect = lower value
[22] = locus YDL101C, strain DUN1, stronger effect = lower value
[23] = locus YGR078C, strain PAC10, stronger effect = lower value
[24] = locus YJR075W, strain HOC1, stronger effect = lower value
[25] = locus YMR263W, strain SAP30, stronger effect = lower value
[26] = locus YPL055C, strain LGE1, stronger effect = lower value

Measured: normalized growth

[Li+]
inactive: [1] 1.01 | [2] 0.996 | [3] 1.01 | [4] 1.02 | [5] 1.01 | [6] 1 | [7] 1.02 | [8] 0.994 | [9] 1 | [10] 1.02 | [11] 1 | [12] 1.01 | [13] 1.01

c1ccc(-c2ccc(C(c3ccccc3)n3ccnc3)cc2)cc1 (centres undefined)
active: locus YAL021C, strain ccr4, stronger effect = lower value 0.0644 | locus YAL026C, strain drs2, stronger effect = lower value 0.0618 | locus YAL030W, strain snc1, stronger effect = lower value 0.0587 | locus YBL061C, strain skt5, stronger effect = lower value 0.0709 | locus YBR009C, strain hhf1, stronger effect = lower value 0.0624 | locus YBR023C, strain chs3, stronger effect = lower value 0.0697 | locus YBR171W, strain sec66, stronger effect = lower value 0.0929 | locus YBR231C, strain swc5, stronger effect = lower value 0.0689 | locus YBR279W, strain paf1, stronger effect = lower value 0.0719 | locus YCL011C, strain gbp2, stronger effect = lower value 0.0606 | locus YCL016C, strain dcc1, stronger effect = lower value 0.0733 | locus YCL069W, strain vba3, stronger effect = lower value 0.066 | locus YCR088W, strain abp1, stronger effect = lower value 0.0692 | locus YDL005C, strain med2, stronger effect = lower value 0.0767 | locus YDL040C, strain nat1, stronger effect = lower value 0.0668 | locus YDR001C, strain nth1, stronger effect = lower value 0.067 | locus YDR069C, strain doa4, stronger effect = lower value 0.0703 | locus YDR137W, strain rgp1, stronger effect = lower value 0.127 | locus YDR159W, strain sac3, stronger effect = lower value 0.0937 | locus YDR195W, strain ref2 0.13 | locus YDR297W, strain sur2, stronger effect = lower value 0.0659 | locus YDR334W, strain swr1, stronger effect = lower value 0.0716 | locus YDR335W, strain msn5, stronger effect = lower value 0.0638 | locus YDR392W, strain spt3, stronger effect = lower value 0.0713 | locus YEL003W, strain gim4, stronger effect = lower value 0.0535 | locus YEL037C, strain rad23, stronger effect = lower value 0.0622 | locus YEL061C, strain CIN8 (second series), stronger effect = lower value 0.0652 | locus YER015W, strain faa2, stronger effect = lower value 0.0699 | locus YER016W, strain bim1, stronger effect = lower value 0.0698 | locus YER111C, strain swi4, stronger effect = lower value 0.0902 | locus YER155C, strain BEM2 (second series), stronger effect = lower value 0.0914 | locus YFR010W, strain ubp6, stronger effect = lower value 0.0846 | locus YGL167C, strain pmr1, stronger effect = lower value 0.124 | locus YGL173C, strain kem1, stronger effect = lower value 0.0886 | locus YGL227W, strain vid30, stronger effect = lower value 0.077 | locus YGL240W, strain doc1, stronger effect = lower value 0.108 | locus YGL253W, strain hxk2, stronger effect = lower value 0.0596 | locus YHR013C, strain ard1, stronger effect = lower value 0.105 | locus YHR027C, strain rpn1, stronger effect = lower value 0.0776 | [14] 0.105 | [15] 0.13 | locus YHR142W, strain chs7, stronger effect = lower value 0.0799 | locus YJL092W, strain hpr5, stronger effect = lower value 0.0642 | locus YJL095W, strain BCK1 (second series), stronger effect = lower value 0.0592 | [16] 0.127 | locus YJL115W, strain asf1, stronger effect = lower value 0.087 | locus YJL129C, strain trk1, stronger effect = lower value 0.102 | locus YJL154C, strain vps35, stronger effect = lower value 0.0754 | locus YJL164C, strain tpk1, stronger effect = lower value 0.0615 | locus YJL166W, strain qcr8, stronger effect = lower value 0.0657 | locus YJL187C, strain SWE1, stronger effect = lower value 0.0683 | [17] 0.0151 | locus YKL160W, strain elf1, stronger effect = lower value 0.0739 | locus YKR026C, strain gcn3, stronger effect = lower value 0.0725 | locus YKR091W, strain srl3, stronger effect = lower value 0.066 | locus YLL001W, strain dnm1, stronger effect = lower value 0.0668 | locus YLL026W, stronger effect = lower value 0.0595 | locus YLL041C, strain sdh2, stronger effect = lower value 0.0629 | locus YLR027C, strain aat2, stronger effect = lower value 0.0596 | [18] 0.164 | locus YLR221C, strain rsa3, stronger effect = lower value 0.0622 | locus YLR258W, strain gsy2, stronger effect = lower value 0.0654 | locus YLR262C, strain YPT6 (second series), stronger effect = lower value 0.0894 | locus YLR320W, strain mms22, stronger effect = lower value 0.0767 | locus YLR342W, strain FKS1, stronger effect = lower value 0.0755 | locus YLR357W, strain rsc2, stronger effect = lower value 0.128 | locus YLR370C, strain arc18, stronger effect = lower value 0.0619 | locus YLR384C, strain iki3, stronger effect = lower value 0.0674 | locus YML120C, strain ndi1, stronger effect = lower value 0.0564 | locus YMR058W, strain fet3, stronger effect = lower value 0.068 | locus YMR125W, strain sto1, stronger effect = lower value 0.082 | locus YMR129W, stronger effect = lower value 0.0621 | locus YMR205C, strain PFK2, stronger effect = lower value 0.0925 | locus YMR231W, strain pep5, stronger effect = lower value 0.179 | locus YNL071W, strain lat1, stronger effect = lower value 0.0616 | [19] 0.0338 | locus YNL209W, strain ssb2, stronger effect = lower value 0.0868 | locus YNL248C, strain rpa49, stronger effect = lower value 0.0877 | locus YNL322C, strain KRE1 (second series), stronger effect = lower value 0.08 | locus YNR049C, strain mso1, stronger effect = lower value 0.0653 | locus YOR001W, strain rrp6, stronger effect = lower value 0.075 | locus YOR070C, strain gyp1, stronger effect = lower value 0.0635 | locus YOR080W, strain dia2, stronger effect = lower value 0.0729 | locus YOR083W, strain WHI5, stronger effect = lower value 0.0687 | locus YOR106W, strain vam3, stronger effect = lower value 0.0685 | [20] 0.141 | locus YOR265W, strain rbl2, stronger effect = lower value 0.0651 | locus YOR270C, strain vph1, stronger effect = lower value 0.0985 | locus YOR290C, strain snf2, stronger effect = lower value 0.0719 | locus YPL051W, strain arl3, stronger effect = lower value 0.0743 | locus YPL078C, strain atp4, stronger effect = lower value 0.07 | locus YPL106C, strain sse1, stronger effect = lower value 0.116 | locus YPL240C, strain hsp82, stronger effect = lower value 0.0631 | [21] 0.153

O=C(NCc1ccco1)c1csc(C2COc3ccccc3O2)n1 (centres undefined)
inactive: locus YAR019C, strain CDC15, stronger effect = lower value 0.916 | locus YBL105C, strain PKC1, stronger effect = lower value 0.917 | locus YBR135W, strain CKS1, stronger effect = lower value 0.918 | locus YBR136W, strain MEC1, stronger effect = lower value 0.925 | locus YBR160W, strain CDC28, stronger effect = lower value 0.914 | locus YDL017W, strain CDC7, stronger effect = lower value 0.925 | locus YDL028C, strain MPS1, stronger effect = lower value 0.919 | [22] 0.964 | locus YDL108W, strain KIN28, stronger effect = lower value 0.937 | locus YDL132W, strain cdc53, stronger effect = lower value 0.897 | locus YDL214C, strain PRR2, stronger effect = lower value 0.854 | locus YDR226W, strain ADK1, stronger effect = lower value 0.923 | locus YDR477W, strain SNF1, stronger effect = lower value 0.773 | locus YER123W, strain YCK3, stronger effect = lower value 0.663 | locus YER133W, strain GLC7, stronger effect = lower value 0.902 | locus YFL009W, strain cdc4, stronger effect = lower value 0.913 | locus YFL029C, strain CAK1, stronger effect = lower value 0.915 | locus YFR003C, strain YPI1, stronger effect = lower value 0.931 | locus YFR028C, strain CDC14, stronger effect = lower value 0.936 | locus YGR040W, strain KSS1, stronger effect = lower value 0.868 | locus YGR052W, strain FMP48, stronger effect = lower value 0.802 | [15] 0.712 | locus YHR082C, strain KSP1, stronger effect = lower value 0.896 | locus YHR205W, strain SCH9, stronger effect = lower value 0.894 | locus YIL147C, strain SLN1, stronger effect = lower value 0.922 | [16] 0.689 | locus YJL128C, strain PBS2, stronger effect = lower value 0.98 | locus YJL157C, strain FAR1, stronger effect = lower value 0.797 | locus YJR016C, strain ILV3, stronger effect = lower value 0.904 | [17] 0.745 | locus YKL048C, strain ELM1, stronger effect = lower value 0.906 | locus YKL067W, strain YNK1, stronger effect = lower value 0.841 | locus YKL101W, strain HSL1, stronger effect = lower value 0.873 | locus YKL193C, strain SDS22, stronger effect = lower value 0.932 | locus YKL203C, strain TOR2, stronger effect = lower value 0.851 | locus YLR133W, strain CKI1, stronger effect = lower value 0.845 | locus YLR403W, strain SFP1, stronger effect = lower value 0.839 | locus YML070W, strain DAK1, stronger effect = lower value 0.689 | locus YMR001C, strain CDC5, stronger effect = lower value 0.919 | locus YMR205C, strain PFK2 (second series), stronger effect = lower value 0.893 | locus YMR277W, strain FCP1, stronger effect = lower value 0.915 | locus YNL006W, strain LST8, stronger effect = lower value 0.926 | locus YNL020C, strain ARK1, stronger effect = lower value 0.843 | locus YNL161W, strain CBK1, stronger effect = lower value 0.921 | [19] 0.737 | locus YNL207W, strain RIO2, stronger effect = lower value 0.915 | locus YNL222W, strain SSU72, stronger effect = lower value 0.917 | locus YOL078W, strain AVO1, stronger effect = lower value 0.928 | locus YOR119C, strain RIO1, stronger effect = lower value 0.894 | [20] 0.746 | locus YOR329C, strain SCD5, stronger effect = lower value 0.909 | locus YPL031C, strain PHO85, stronger effect = lower value 0.85 | locus YPL153C, strain RAD53, stronger effect = lower value 0.773 | locus YPL204W, strain HRR25, stronger effect = lower value 0.796 | locus YPL209C, strain IPL1, stronger effect = lower value 0.923 | locus YPR025C, strain CCL1, stronger effect = lower value 0.916 | locus YPR106W, strain ISR1, stronger effect = lower value 0.956 | locus YPR111W, strain DBF20, stronger effect = lower value 0.947 | strain NNK1, stronger effect = lower value 0.944 | strain TSCII, stronger effect = lower value 0.92
active: locus YDR052C, strain DBF4, stronger effect = lower value 0.909 | locus YDR054C, strain cdc34, stronger effect = lower value 0.875 | locus YFR019W, strain FAB1, stronger effect = lower value 0.711 | locus YGR092W, strain DBF2, stronger effect = lower value 0.154 | [14] 0.623 | locus YJR066W, strain TOR1 (second series), stronger effect = lower value 0.343 | [18] 0.811 | locus YNL307C, strain MCK1 (second series), stronger effect = lower value 0.585 | locus YOL136C, strain PFK27, stronger effect = lower value 0.66 | locus YOR061W, strain CKA2, stronger effect = lower value 0.586 | [21] 0.754

c1ccc2c(c1)OCC(C1=NCCN1)O2 (centres undefined)
inactive: [1] 1.02 | [2] 1 | [3] 1 | [5] 1.03 | [6] 0.987 | [23] 1.01 | [7] 1.02 | [24] 1 | [25] 1.02 | [8] 0.996 | [9] 1.02 | [10] 1.01 | [11] 1.01 | [12] 0.996 | [26] 1.01

C/C(=N/OC(=O)c1ccc(Cl)cc1)c1ccc(F)cc1
active: locus YEL061C, strain CIN8, stronger effect = lower value 0.889 | [14] 0.448 | locus YJR043C, strain POL32, stronger effect = lower value 0.914 | [24] 0.847 | locus YLR039C, strain RIC1, stronger effect = lower value 0.515 | locus YLR085C, strain ARP6, stronger effect = lower value 0.598 | locus YLR262C, strain YPT6, stronger effect = lower value 0.462 | locus YML094W, strain GIM5, stronger effect = lower value 0.809 | locus YNL153C, strain GIM3, stronger effect = lower value 0.908 | locus YNR030W, strain Alg12, stronger effect = lower value 0.879 | locus YOL006C, strain TOP1, stronger effect = lower value 0.467 | [26] 0.811 | [13] 0.829
inactive: [1] 0.946 | locus YBR229C, strain ROT2, stronger effect = lower value 0.96 | [22] 0.952 | [4] 0.913 | [23] 0.961 | locus YHR087W, strain rtc3, stronger effect = lower value 0.953 | locus YLR058C, strain SHM2 (second series), stronger effect = lower value 0.982 | locus YMR219W, strain ESC1, stronger effect = lower value 0.957 | [25] 0.939 | locus YNL128W, strain TEP1, stronger effect = lower value 0.943 | locus YNL298W, strain CLA4 (second series), stronger effect = lower value 0.85 | locus YNL322C, strain KRE1, stronger effect = lower value 0.975 | locus YPR135W, strain CTF4, stronger effect = lower value 0.763
